The record followed here is PubChem BioAssay.

Active and inactive are the calls of the source. Unless noted, how the calls were made is not given here.

For experiment [1], the system named is Wnt5a (protein binding on small-molecule microarray). As to the kind of experiment: Wnt5a binders on small-molecule microarray, primary screen, biophysical, 635/667 nm fluorescence (AID 1142).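 Further: fluorescence read at 667 nm with signal to noise per printed feature.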 Particulars: 635 nm fluorescence, higher = more signal.
The nature of experiment [2]: cell viability in Huh7 cells, primary screen, cytotoxicity control for HCV replication inhibitor project, CellTiter-Glo luminescence, basal, 48 h (AID 1143).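 Further: Huh7 hepatoma cells carrying a hepatitis C replication reporter with no stimulus; test concentration not given here.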 Particulars: Huh7 HCV replicon, CellTiter-Glo luminescence, 48 h, higher = more signal, called active from +8 up or from −8 down unless noted. In general terms: In ATP-based viability assays light output follows the ATP content of the culture.

Experiment [3] can be described thus: P. aeruginosa biofilm formation inhibitors, primary screen, PAO1 strain, BacTiter-Glo luminescence, LB-PBS (AID 1144). As to conditions: 12 h, higher = more signal.
The nature of experiment [4]: CREB reporter modulators without forskolin, primary screen, cell-based, PC12, CRE-LacZ reporter, unstimulated (AID 1145). As to conditions: no forskolin, luminescence, 4.5 h; higher = more signal, called active from +8 up or from −8 down unless noted.
The nature of experiment [5]: CREB reporter modulators under forskolin, primary screen, cell-based, PC12, CRE-LacZ reporter, forskolin-stimulated (AID 1146).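 Further: PC12 cells with 6xCRE LacZ reporter stimulated by forskolin 10 µM; beta-galactosidase reporter signal reflecting CREB driven transcription.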 Particulars: luminescence, 4.5 h; higher = more signal, called active from +8 up or from −8 down unless noted.
In experiment [6] the target is Streptavidin (Streptomyces avidinii) (UniProt P22629). As to the kind of experiment: streptavidin binders on small-molecule microarray, primary screen, artefact control for SMM compound annotation, biophysical, 635/667 nm fluorescence (AID 1147).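 Further: signal reflects streptavidin binding to arrayed compounds as a control protein.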 Particulars: streptavidin binding, higher = more signal.
Streptavidin (Streptomyces avidinii), sequence (P22629 whole entry, looked up): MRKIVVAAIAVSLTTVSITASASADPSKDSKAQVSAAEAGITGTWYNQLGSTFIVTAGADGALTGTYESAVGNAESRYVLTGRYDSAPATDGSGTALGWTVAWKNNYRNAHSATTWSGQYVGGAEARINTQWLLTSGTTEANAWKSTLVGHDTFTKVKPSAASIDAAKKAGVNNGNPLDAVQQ
The nature of experiment [7]: small-molecule binders of probe aInhba, primary screen, biochemical, small-molecule microarray, 635/667 nm fluorescence (AID 1148).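 Further: score merges 667nm spot fluorescence with signal-to-noise for antibody binding to printed compounds.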 Particulars: higher = more signal; small-molecule microarray, probe aInhba, fluorescence unless noted.
Experiment [8] addresses Torsin-1A (Homo sapiens) (UniProt O14656). As to the kind of experiment: torsin A binders from cell lysate, primary screen, small-molecule microarray, wild-type, 635/667 nm (AID 1149). As to conditions: COS7 hTOR1A-WT lysate, 635 nm fluorescence, higher = more signal.
The target is the same in experiment [9]. Kind of experiment: small-molecule binders of mutant TOR1A in lysate, primary screen, cell lysate, small-molecule microarray, COS7 lysate, 635/667 nm fluorescence (AID 1150).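 Further: score pools 667 nm emission and signal to noise measuring lysate protein binding.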 As to conditions: COS7 hTOR1A mutant lysate, 635 nm fluorescence, higher = more signal.
The subject of experiment [10] is Sonic hedgehog protein (Shh). Kind of experiment: small-molecule binders of Shh protein, primary screen, biochemical, small-molecule microarray, 635/667 nm fluorescence (AID 1151).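 Further: Shh protein binding to compounds spotted on small-molecule microarray slides; score combines spot fluorescence intensity with signal-to-noise across triplicate slides.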 Particulars: small-molecule microarray binding, 635 nm fluorescence; higher = more signal.
Experiment [11] in a line: E. coli DRC41 culture turbidity changes, primary screen, E. coli filamentation inducer project, strain DRC41, OD650, 48 h (AID 1152).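 Further: E. coli MC1000 strain DRC41 lacking acrAB efflux pump and sulA.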 Particulars: E. coli DRC41 (acrAB sulA); higher = more signal, called active from +8 up or from −8 down unless noted.
A short description of experiment [12]: small-molecule binders of probe aLefty1, primary screen, biochemical, small-molecule microarray, 635/667 nm fluorescence (AID 1153).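 Further: score merges spot fluorescence with signal-to-noise ratio from the scanned slide images.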 Particulars: higher = more signal; small-molecule microarray, probe aLefty1, fluorescence unless noted.
Experiment [13] is described as follows: PSAC antagonists in infected red cells, primary screen, cell-based, P. falciparum Indochina, OD700, 1 h (AID 1154). Particulars: P. falciparum Indochina infected RBC osmotic lysis; higher = more signal, called active from +8 up or from −8 down unless noted.
A short description of experiment [14]: PSAC antagonists in infected red cells, primary screen, cell-based, P. falciparum Indochina, OD700, 2 h (AID 1155).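 Further: lysis reports solute entry through the parasite surface anion channel PSAC; channel blockers reduce lysis of infected cells.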 As to conditions: P. falciparum Indochina infected erythrocytes, osmotic lysis OD700; higher = more signal, called active from +8 up or from −8 down unless noted.
Experiment [15] in a line: osmotic lysis modulators in infected erythrocytes, primary screen, PSAC antagonist project, cell-based, P. falciparum Indochina, OD700, 3 h (AID 1156). Particulars: higher = more signal, called active from +8 up or from −8 down unless noted.
Experiment [16] is described as follows: PSAC antagonists in infected red cells, primary screen, cell-based, P. falciparum Indochina, OD700, 18 h (AID 1157). Particulars: P. falciparum Indochina infected erythrocytes, osmotic lysis OD700, 18 h; higher = more signal, called active from +8 up or from −8 down unless noted.
The nature of experiment [17]: modulators of S6 phosphorylation in cells, primary screen, cell-based, A549, cytoblot, luminescence, serum-stimulated (AID 1158).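 Further: serum-stimulated A549 lung adenocarcinoma cells; signal is phosphorylated S6 detected by cytoblot immunostaining with HRP secondary.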 Particulars: A549 phospho-S6 cytoblot, 5 h, higher = more signal.
Experiment [18] deals with NADPH oxidase 2 (Homo sapiens) (UniProt P04839). Kind of experiment: NOX2-dependent H2O2 signal modulators, primary screen, NOX inhibitor project, cell-based, HEK293-NOX2, PMA-stimulated, Amplex Red fluorescence (AID 1159). Further: test concentration not given here. As to conditions: 45 min; higher = more signal, called active from +8 up or from −8 down unless noted.
NADPH oxidase 2 (Homo sapiens), sequence (P04839 whole entry, looked up): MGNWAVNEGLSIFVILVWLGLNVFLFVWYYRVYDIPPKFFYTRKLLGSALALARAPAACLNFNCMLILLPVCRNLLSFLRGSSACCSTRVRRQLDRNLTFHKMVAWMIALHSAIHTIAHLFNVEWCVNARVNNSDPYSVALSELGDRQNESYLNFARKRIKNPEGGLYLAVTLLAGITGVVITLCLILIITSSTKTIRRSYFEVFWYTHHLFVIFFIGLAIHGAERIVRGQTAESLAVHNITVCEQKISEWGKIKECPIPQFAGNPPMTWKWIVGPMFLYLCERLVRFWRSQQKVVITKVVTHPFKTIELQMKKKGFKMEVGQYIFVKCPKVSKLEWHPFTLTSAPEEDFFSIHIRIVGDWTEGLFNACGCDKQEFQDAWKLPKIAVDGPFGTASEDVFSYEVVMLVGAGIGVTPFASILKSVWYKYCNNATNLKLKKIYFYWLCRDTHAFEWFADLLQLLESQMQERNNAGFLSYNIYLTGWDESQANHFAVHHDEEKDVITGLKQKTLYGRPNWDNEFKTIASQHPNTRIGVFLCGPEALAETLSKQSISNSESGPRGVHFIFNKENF
In experiment [19] the target is NADPH oxidase 4 (Homo sapiens) (UniProt Q9NPH5). Kind of experiment: NOX4-dependent H2O2 signal modulators, primary screen, NOX inhibitor project, cell-based, HEK293-NOX4, tetracycline-induced, Amplex Red fluorescence (AID 1160). Particulars: 45 min; higher = more signal, called active from +8 up or from −8 down unless noted.
NADPH oxidase 4 (Homo sapiens), sequence (Q9NPH5 whole entry, looked up): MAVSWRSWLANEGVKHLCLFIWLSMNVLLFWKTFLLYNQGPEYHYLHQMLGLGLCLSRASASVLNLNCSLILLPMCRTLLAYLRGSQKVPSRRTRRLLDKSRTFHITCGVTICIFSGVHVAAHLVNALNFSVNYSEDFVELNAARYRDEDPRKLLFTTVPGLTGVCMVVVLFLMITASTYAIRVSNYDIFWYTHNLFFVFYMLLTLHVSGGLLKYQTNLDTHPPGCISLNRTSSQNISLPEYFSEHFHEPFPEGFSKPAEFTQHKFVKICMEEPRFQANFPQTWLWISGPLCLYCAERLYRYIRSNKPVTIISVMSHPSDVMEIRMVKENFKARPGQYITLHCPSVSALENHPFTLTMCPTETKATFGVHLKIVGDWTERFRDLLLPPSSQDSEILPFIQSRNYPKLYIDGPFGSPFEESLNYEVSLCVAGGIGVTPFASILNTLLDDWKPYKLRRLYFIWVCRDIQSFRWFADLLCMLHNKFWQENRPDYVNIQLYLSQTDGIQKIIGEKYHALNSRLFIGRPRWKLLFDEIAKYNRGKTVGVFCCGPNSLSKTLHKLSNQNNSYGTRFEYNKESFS
In experiment [20] the target is NADPH oxidase 5 (Homo sapiens) (UniProt Q96PH1). As to the kind of experiment: NOX5-dependent H2O2 signal modulators, primary screen, NOX inhibitor project, cell-based, HEK293-NOX5, Amplex Red fluorescence (AID 1161). Particulars: HEK293-NOX5, ionomycin, 45 min, higher = more signal.
NADPH oxidase 5 (Homo sapiens), sequence (Q96PH1 whole entry, looked up): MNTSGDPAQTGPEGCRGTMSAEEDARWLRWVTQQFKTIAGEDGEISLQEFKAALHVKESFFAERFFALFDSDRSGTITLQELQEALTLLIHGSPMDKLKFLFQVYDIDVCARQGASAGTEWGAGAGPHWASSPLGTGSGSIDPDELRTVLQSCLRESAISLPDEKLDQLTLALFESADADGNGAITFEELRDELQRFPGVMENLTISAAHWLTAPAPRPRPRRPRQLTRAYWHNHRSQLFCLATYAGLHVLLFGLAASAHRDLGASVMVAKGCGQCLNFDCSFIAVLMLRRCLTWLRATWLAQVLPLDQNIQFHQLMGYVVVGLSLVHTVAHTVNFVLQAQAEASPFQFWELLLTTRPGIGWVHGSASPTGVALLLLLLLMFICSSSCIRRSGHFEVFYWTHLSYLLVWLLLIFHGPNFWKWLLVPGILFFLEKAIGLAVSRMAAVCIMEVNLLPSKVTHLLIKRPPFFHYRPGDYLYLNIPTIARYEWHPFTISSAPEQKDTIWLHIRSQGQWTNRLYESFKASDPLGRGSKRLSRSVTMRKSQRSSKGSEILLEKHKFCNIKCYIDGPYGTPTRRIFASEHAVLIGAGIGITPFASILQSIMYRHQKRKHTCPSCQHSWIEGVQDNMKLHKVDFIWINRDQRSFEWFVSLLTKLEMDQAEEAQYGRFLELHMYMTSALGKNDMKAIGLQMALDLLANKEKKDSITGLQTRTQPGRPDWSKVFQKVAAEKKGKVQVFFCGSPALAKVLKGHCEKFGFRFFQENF

Torsin-1A (Homo sapiens), sequence (O14656 whole entry, looked up): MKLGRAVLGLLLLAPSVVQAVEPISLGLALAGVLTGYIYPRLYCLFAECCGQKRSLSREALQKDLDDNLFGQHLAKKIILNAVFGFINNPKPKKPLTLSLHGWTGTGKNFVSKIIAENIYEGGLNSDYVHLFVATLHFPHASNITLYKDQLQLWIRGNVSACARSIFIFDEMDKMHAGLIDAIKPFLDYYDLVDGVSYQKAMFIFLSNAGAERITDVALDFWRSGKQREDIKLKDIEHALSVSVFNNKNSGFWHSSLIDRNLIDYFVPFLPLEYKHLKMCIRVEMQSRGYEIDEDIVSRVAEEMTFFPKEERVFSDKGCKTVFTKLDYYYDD

In the case of `CCCc1cc2c(n1Cc1ccc(C)cc1)C(C)C1CN(C(=O)c3ccccc3)C(C)(C(=O)OC)C21` (stereo not given), the composite z-score in [1] was 0.667; in [6], 1.23; in experiment [7], 0.643; in experiment [8], 0.55; in experiment [9], 1.06; in experiment [10], -0.2. For the same compound, the composite z-score in experiment [12] came out at 1.33. The z-score was -2.69 (inactive) in experiment [2]; 0.426 (inactive) in [3]; 1.53 (inactive) in experiment [4]; 1.57 (inactive) in [5]; -0.692 (inactive) in experiment [11]; 1.5 (inactive) in experiment [13]. Moreover, the z-score in experiment [14] is -0.732 (inactive); in experiment [15] it was 0.454 (inactive); in experiment [16], -1.81 (inactive); in experiment [17] it was 1.39; in [18], -0.714 (inactive); in experiment [19] it was -0.757 (inactive). The compound further displayed a z-score in [20] of -3.63.
Turning to `CN1CCC(c2ccc(CO)cc2)=CC1C1CC1` (stereo not given), the composite z-score in experiment [1] is -0.103; in [6], -0.333; in [7], -0.101; in experiment [8], 0.309; in [9] it was 0.431; in [10], 1.85. This compound also came in with a composite z-score in experiment [12] of 0.103. In addition, the z-score in [2] was -0.209 (inactive); in experiment [3], 0.656 (inactive); in experiment [4], 3.78 (inactive); in experiment [5], 0.54 (inactive); in experiment [11], -0.492 (inactive); in [13] it was 0.899 (inactive). The z-score in experiment [14] is 0.0137 (inactive); in experiment [15], -0.38 (inactive); in [16], 0.0864 (inactive); in experiment [17] it was -1.04; in [18], -0.477 (inactive); in experiment [19] it was -0.169 (inactive). In [20], the z-score was -0.0858.
For the compound `c1ccc(-c2cc3c(nc2-c2ccccc2)CCNC3)cc1`, the composite z-score was -0.2 in experiment [1]; 0.0291 in experiment [6]; 0.0228 in [7]; 0.175 in [8]; -0.256 in experiment [9]; -0.193 in experiment [10]. Moreover, the composite z-score in experiment [12] is -0.101. Further, the z-score is -0.207 (inactive) in experiment [2]; 0.346 (inactive) in [3]; 0.291 (inactive) in [4]; -0.815 (inactive) in experiment [5]; -0.539 (inactive) in experiment [11]; 1.39 (inactive) in experiment [13]. The z-score in [14] was 0.179 (inactive); in experiment [15], 0.484 (inactive); in experiment [16] it was 0.248 (inactive); in experiment [17], -0.597; in [18], 1.18 (inactive); in [19], 0.286 (inactive). In experiment [20], the z-score is -0.433.
`CCCC=C(CCC)[C@@H](NP(=O)(c1ccccc1)c1ccccc1)c1ccccc1`: the composite z-score in experiment [1] is -0.0444; in experiment [6], 0.821; in [7], -0.168; in experiment [8] it was 0.364; in [9] it was 0.368; in [10], -0.0623. The composite z-score in experiment [12] was determined as 0.547. In addition, the z-score in [2] is -0.411 (inactive); in experiment [3], 0.168 (inactive); in experiment [4], 0.201 (inactive); in [5], 0.89 (inactive); in experiment [11], -1.19 (inactive); in experiment [13], 4.03 (inactive). The z-score in experiment [14] was 0.584 (inactive); in experiment [15], 0.689 (inactive); in experiment [16], 0.249 (inactive); in experiment [17] it was 1.02; in [18], -1.7 (inactive); in experiment [19], -0.617 (inactive). This compound also registered a z-score in experiment [20] of 0.842.
Consider `CCCc1cc2c(n1Cc1cccc(Cl)c1)C(C)C1CN(C(=O)c3ccccc3)C(C)(C(=O)OC)C21` (stereo not given), for which the composite z-score was 0.318 in experiment [1]; 0.78 in experiment [6]; 0.138 in experiment [7]; -0.0514 in [8]; 1.27 in experiment [9]; -0.083 in [10]. Also, in experiment [12], the composite z-score amounted to 0.235. Moreover, the z-score in experiment [2] was -2.78 (inactive); in [3], 0.00978 (inactive); in [4] it was 0.0041 (inactive); in experiment [5] it was -1.1 (inactive); in [11], -1.69 (inactive); in [13], 2.02 (inactive). For the same compound, the z-score in experiment [14] was 0.676 (inactive); in [15], 1.22 (inactive); in experiment [16], 0.153 (inactive); in [17] it was -0.46; in [18], -1.21 (inactive); in experiment [19], -2.3 (inactive). The z-score in [20] is -2.42.
`C[C@@H]1Cc2c(cnc3c2CN(C)CC3)CO1`: the composite z-score is 0.0844 in experiment [1]; -0.179 in experiment [6]; -0.0523 in experiment [7]; 0.742 in experiment [8]; 1.12 in experiment [9]; 1.71 in experiment [10]. For the same compound, in experiment [12], the composite z-score is -0.152. The z-score in experiment [2] was -1.38 (inactive); in experiment [3] it was -0.181 (inactive); in experiment [4], -0.258 (inactive); in [5] it was -1.05 (inactive); in experiment [11], -0.397 (inactive); in [13], -0.0969 (inactive). Further, the z-score in experiment [14] was -0.0787 (inactive); in experiment [15] it was 0.123 (inactive); in [16], 0.0517 (inactive); in experiment [17] it was -0.0609; in experiment [18], 1.5 (inactive); in experiment [19] it was 0.188 (inactive). For the same compound, the z-score in experiment [20] was -0.719.
With `CCCC[C@@H]1C[C@H]1[C@@H](NP(=O)(c1ccccc1)c1ccccc1)c1ccc(Cl)cc1`, the composite z-score in experiment [1] is 0.0234; in experiment [6], 0.239; in experiment [7], 0.157; in experiment [8], -1.53; in experiment [9], -0.202; in experiment [10], -1.29. The composite z-score in experiment [12] was 0.337. For the same compound, the z-score is -0.971 (inactive) in experiment [2]; -0.451 (inactive) in [3]; -0.379 (inactive) in experiment [4]; -0.273 (inactive) in experiment [5]; -1.26 (inactive) in experiment [11]; 7.22 (inactive) in experiment [13]. Also, the z-score in [14] is 1.78 (inactive); in [15] it was 0.394 (inactive); in experiment [16], 0.788 (inactive); in experiment [17], -0.554; in experiment [18], -1.87 (inactive); in experiment [19] it was -1.56 (inactive). In [20], this compound had a z-score of 0.453.
`OCc1ccc(C2=CC(c3cccs3)N(Cc3cccc(OC(F)(F)F)c3)CC2)cc1` (stereo not given): the composite z-score in experiment [1] is 0.136; in experiment [6] it was -0.0232; in [7] it was -0.0719; in experiment [8], 0.761; in experiment [9], 1.16; in experiment [10] it was 1.05. The composite z-score in experiment [12] was -0.148. Besides, the z-score was -4.06 (inactive) in experiment [2]; 1.28 (inactive) in [3]; 1.54 (inactive) in experiment [4]; -0.162 (inactive) in experiment [5]; -0.915 (inactive) in experiment [11]; 3.92 (inactive) in experiment [13]. Further, the z-score was 1.2 (inactive) in [14]; -0.18 (inactive) in experiment [15]; 0.822 (inactive) in experiment [16]; -0.0923 in [17]; 0.655 (inactive) in [18]; -0.666 (inactive) in experiment [19]. Moreover, the z-score in experiment [20] is -1.38.
